# Screens deposited in PubChem by National Center for Advancing Translational Sciences (NCATS).
# IL1B secr inh – qHTS for Inhibitors of Inflammasome Signaling: IL-1-beta AlphaLISA Primary Screen. activity change, % at 57.5 µM. AID 743279, 2014. THP-1 LPS/ATP IL-1B secretion, AlphaLISA, 16 h; hits give low values. actives 4.7% (n = 360,000); in the data active = activity change below about -50%; inconclusive = mostly about -30% to -49%
#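 THP-1 cells pretreated 1 hr with compounds (up to 57.5 uM final), then stimulated with LPS (250 ng/mL final) plus ATP (1.25 mM final); secreted IL-1B measured by AlphaLISA after 16 hr, decreased signal indicating inhibition.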
# ELG1 DNA repair – qHTS screen for small molecules that inhibit ELG1-dependent DNA repair in human embryonic kidney (HEK293T) cells expressing luciferase-tagged ELG1. HEK293T ELG1-luciferase reporter, luminescence, 16 h; DNA damage induced by 5-fluorouridine. Potency, µM (top dose mostly 46.1 µM), hits mostly inhibitors. actives 2.3% (n = 330,000); note: nearly all actives have a fitted effect of over 55% in size
#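 Step one: seed 2,000 cells per well. Step two: pin-transfer compound or DMSO alongside 5-fluorouridine. Step three: incubate 16 hr, 37 °C, 5% CO2. Step four: add ONE-Glo, wait 30 min, read luminescence.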
# HT1080 IDH1KD tx – qHTS for induction of synthetic lethality in tumor cells producing 2HG: qHTS for the HT-1080-IDH1KD cell line. HT-1080 IDH1 knockdown viability, ATP luminescence, 48 h. Potency, µM (highest dose often 46.1 µM), actives largely listed as cytotoxic. actives 2% (n = 360,000)
#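 In this qHTS, HT-1080 cells depleted of IDH1 are exposed for 48 h at 37 °C to compound titrations. Toxicity is scored from CellTiter-Glo luminescence, with DMSO as full viability and medium alone as none.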
# TDP1 cell noCPT – qHTS for Inhibitors of human tyrosyl-DNA phosphodiesterase 1 (TDP1): qHTS in cells in absence of CPT | DT40 Tdp1-/- hTDP1 cells, no CPT, ATP luminescence, 48 h | Potency, µM (top dose mostly 46.2 µM), actives largely listed as inhibitors | actives 15% (n = 420,000) | AID 686978, 2013; note: nearly all actives have a fitted effect of over 55% in size
#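 Camptothecin absent (DMSO only). Human TDP1-complemented DT40 knockout cells, 400 cells/well, 37 °C for minimum 48 hr; ATP measured via CellTiter-Glo, 30 min dark incubation, luminescence.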
# DT40 TDP1 CPT – qHTS for Inhibitors of human tyrosyl-DNA phosphodiesterase 1 (TDP1): qHTS in cells in presence of CPT. chicken DT40 Tdp1-/-;hTDP1 cells + 20 nM CPT, ATP luminescence, 48 h. Potency, µM (highest dose often 46.2 µM), actives largely listed as inhibitors. actives 12% (n = 420,000). AID 686979, 2013; note: nearly all actives have a fitted effect of over 55% in size
#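 Cell growth measured by CellTiter-Glo luminescence after a minimum 48 h, 37 C compound exposure with 20 nM CPT in Tdp1-knockout DT40 cells stably expressing hTDP1, seeded 400/well; qHTS titration format.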
# HT1080-NT tox – qHTS for induction of synthetic lethality in tumor cells producing 2HG: qHTS for the HT-1080-NT fibrosarcoma cell line. actives 1.6% (n = 360,000). Potency, µM (doses to about 46.1 µM), hits mostly cytotoxic. HT-1080-NT fibrosarcoma viability, CellTiter-Glo ATP luminescence, 48 h;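 note: NT is the 2HG producing partner of a matched IDH1 knockdown line; nearly all actives have a fitted effect of over 55% in size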
#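 HT-1080-NT; 750 cells/well; 5% FBS RPMI; 48 h compound, 37 degrees C; CellTiter-Glo luminescence; curve fitting and curve-class assignment.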
# Hits are given with their value; n = inactive; u = inconclusive; x = not tested or not shown; ! = not active in a repeat; [ ] = another dose, or the depositor's remark. The list is not random: actives were taken first. Their share in the collection is about 19%. Unless noted, calls come from the whole dose curve; as a rule, active = well fitted curve in the direction sought with a large enough effect; inconclusive = small, poorly fitted or top-dose-only effect, or another doubt; inactive = no such curve, though single readings can be large; an effect the other way counts as inactive or inconclusive.
SMILES,IL1B secr inh,ELG1 DNA repair,HT1080 IDH1KD tx,TDP1 cell noCPT,DT40 TDP1 CPT,HT1080-NT tox
COc1ccc(C(CNCC(O)COc2c(C)ccc(C)c2C)N(C)C)cc1 (stereo not drawn),n,n,n,12µM,26µM,n
Cc1csc(CNC(=O)c2cc(COc3c(C)cccc3C)on2)n1,n,n,n,n,u,n
COc1cccc(CCNC(=O)c2c(O)nc3c(C)cccn3c2=O)c1,x,x,x,u,18µM,x
Cc1ccc(Cl)cc1N1CCN(C(=O)c2cc3c(=O)n(C)c4ccccc4c3n2C)CC1,n,u,n,16µM,18µM,n
CCC[C@H]1COCCS(=O)(=O)N1Cc1cccc(F)c1,x,x,x,n,n,x
C=CCNC(N)=S,n,n,n,n,n,n
O=C(Nc1cc(S(=O)(=O)N2CCCCC2)ccc1N1CCCCC1)C1CC1,n,n,n,16µM,n,n
Clc1ccccc1/C=C/c1ccnc2ccccc12,n,u,n,u,u,n
CCC(=O)N(Cc1c(C)nn(-c2ccccc2)c1Cl)c1ccc(Cl)cc1,n,u,n,u,u,n
O=C(Nc1cccc([N+](=O)[O-])c1)Nc1cccs1,u,n,n,u,23µM,n
CC(=O)Nc1ccc2nc(NC(=O)c3ccc([N+](=O)[O-])o3)sc2c1,-61,21µM,5.2µM,u,u,u
Cc1ccc(-c2nn(-c3ccc(F)cc3)cc2C(=O)NC2CCC(O)CC2)cc1 (stereo not drawn),n,u,n,n,n,n
O=C(C[n+]1ccc(Cc2ccccc2)cc1)Nc1ccc([N+](=O)[O-])cc1Cl,u,n,n,15µM,u,n
O=C(CN1C(=O)c2ccccc2C1=O)OCC(=O)N1CCCCC1,n,n,n,n,n,n
Cc1ccc2nc3c(cc(C(=O)NC4CCCC4)c(=N)n3C3CCCCC3)c(=O)n2c1,n,u,n,u,u,n
Cc1ccccc1N/N=C1\CCCNC1=O,-54,u,n,n,n,n
COc1ccccc1-c1c(C)nn2c(N3CCN(Cc4ccccc4)CC3)cc(C)nc12,n,u,u,u,u,u
Cc1ccc(-c2nc(S(=O)(=O)c3ccc(C)cc3)c(N3CCOCC3)o2)cc1,n,n,n,n,n,n
CC(C)CC(c1nnnn1C1CCCC1)N1CCN(c2ccccc2F)CC1 (stereo not drawn),n,n,n,u,n,n
O=C(CCN1C(=O)/C(=C/c2ccc(F)cc2)SC1=S)NNC(=O)c1ccncc1,n,n,n,u,u,n
Cc1nc(SCC(=O)N(C)Cc2ccco2)c2c(C)c(C)sc2n1,n,u,u,u,16µM,n
CCN(CC)C(=O)N1CCN(C)CC1,n,x,n,u,1µM!,n
CCC(C(=O)NC1CCCCC1)n1nc(C)c2sc3ccccc3c2c1=O (stereo not drawn),x,x,x,9.2µM,10.3µM,x
COc1ccc(OC)c(NC(=O)CSc2nnc(-c3ccncc3)s2)c1,n,n,n,n,n,n
Cc1nc(NC(=O)c2ccco2)sc1C(=O)O,n,n,23µM,10µM,6.5µM,23µM
SMILES,IL1B secr inh,ELG1 DNA repair,HT1080 IDH1KD tx,TDP1 cell noCPT,DT40 TDP1 CPT,HT1080-NT tox
CC(C)(C)c1ccc(C(=O)Nc2nc3nc(-c4ccccc4)cc(=O)n3[nH]2)cc1,x,x,x,n,n,x
O=C(NC1CC1)[C@@H]1C[C@@H](Sc2nc3ccccc3[nH]2)CN1CC1CCCCC1,x,x,x,u,n[9.04 µM],x
O=C(Cc1ccc(Br)cc1)NCc1ccccc1,n,u,2.91µM,2.06µM,2.91µM,8.2µM
COc1ccc(CCNC(=O)C2CCN(C(=O)c3ccc(OC)c(OC)c3)CC2)cc1,n,n,n,n,n,n
Cc1ccccc1NC1=NC(=S)N(c2ccccc2)C12CCCCC2,n,n,n,u,18µM,n
O=C(O)CCn1c(SCCc2ccccc2)nc2ccccc21,n,x,n,n,n,n
O=S(=O)(c1cccc(S(=O)(=O)N2CCCC2)c1)N1CCCCC1,n,n,n,n,n,n
Cc1ccccc1NC(=O)c1ccc(F)c(S(=O)(=O)N2CCN(c3ccccn3)CC2)c1,n,23µM,n,11µM,28µM,u
Cc1ccsc1/C=N/NC(=O)c1nnn(-c2nonc2N)c1-c1ccccc1,-92,u,n,n,n,n
Oc1cc(-c2ccccc2)c2ccccc2c1,-113,n,u,u,18µM,u
COc1ccc(C2(C)NC(=O)N(CC(=O)NC3CCCC3)C2=O)cc1OC (stereo not drawn),n,n,n,n,n,n[9.24 µM]
CCCC(CCC)C(=O)Nc1cccc(-c2nc3cccnc3s2)c1,x,x,x,n,n,x
CC(=O)c1cccc(OCC(=O)N(CCC2=CCCCC2)c2c(N)n(Cc3ccccc3)c(=O)[nH]c2=O)c1,n,x,n,n,u,n
CCOC(=O)c1cnc2cc(C(F)(F)F)ccc2c1N1CCN(c2ccc(F)cc2)CC1,x,x,x,21µM,u,x
COCCCNC(=O)c1ccc2c3c(onc13)-c1ccccc1C2=O,-98,u,u,15µM,7.3µM,u
COC(=O)Cc1c(CSc2ccccc2)oc2ccc(O)c(CN(C)C)c12,n,n,n,u,n,n
CCCCCc1c(-c2ccccc2F)ncn1CCc1ccccc1OC,-95,x,u,18µM,16µM,u
Clc1ccc(CON/C=N/c2ncnc3sccc23)c(Cl)c1,u,n,n,10µM,13µM,n
O=C(c1cc([N+](=O)[O-])ccc1N1CCOCC1)N1CCN(S(=O)(=O)c2cc(Cl)ccc2Cl)CC1,n,u,n,u,u,n
O=c1c2nncn2ccn1-c1ccc(F)c(F)c1,x,x,x,n,n,x
